Bioassay records as filed in PubChem.
Rows were chosen to be rich in hits. Some 2.9% of all compounds tested hit in one or more screens of this group.
ADAM10 inh: human ADAM10 inhibitors, primary screen, biochemical, QFRET, HTS; Disintegrin and metalloproteinase domain-containing protein 10 (Homo sapiens), O14672; recombinant ADAM10, EDANS/DABCYL FRET peptide cleavage, 3 h; inhibition, % at 7 µM; 370,000 compounds, 0.62% hits; AID 720582, 2013;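 active means inhibition above a per-campaign cutoff equal to the mean of compounds falling between control-based bounds plus 3 SD, cut at about 20% in these data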;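 further: 0% = DMSO wells while the 100% control is not disclosed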
KLK7 zymogen act: proKLK7 zymogen activators, primary screen, biochemical, fluorescence intensity; Kallikrein-7 (Homo sapiens), P49862; purified proKLK7, EDANS-DABCYL substrate fluorescence; 100% is mature enzyme control, 0% vehicle; activation, % at 7 µM; 370,000 compounds, 0.9% hits; AID 652039, 2013;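 active means activation above the mean of all tested compounds plus 3 SD, computed per campaign excluding outliers beyond control limits, cut at about 13% in these data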
ADAM17 inh: ADAM17 inhibitors, primary screen, biochemical, QFRET | AID 720648, 2013 | Disintegrin and metalloproteinase domain-containing protein 17 (Homo sapiens), P78536 | recombinant ADAM17, EDANS/DABCYL FRET peptide cleavage | inhibition, % at 6.95 µM | 370,000 compounds, 0.83% hits;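 active means inhibition above the mean of compounds lying between control limits plus 3 SD, set per campaign, cut at about 8.5% in these data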;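 further: 0% = DMSO-only wells as the low control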
PLC-gamma1 inh: PLC-gamma1 enzyme inhibitors, primary screen, biochemical, fluorescence, purified enzyme; 1-phosphatidylinositol 4,5-bisphosphate phosphodiesterase gamma-1 (Homo sapiens), P19174; 370,000 compounds, 0.84% hits; inhibition, % at 12.2 µM; fluorogenic substrate; in the data active means inhibition above about 9.5%
Target sequence (P19174 whole entry, looked up): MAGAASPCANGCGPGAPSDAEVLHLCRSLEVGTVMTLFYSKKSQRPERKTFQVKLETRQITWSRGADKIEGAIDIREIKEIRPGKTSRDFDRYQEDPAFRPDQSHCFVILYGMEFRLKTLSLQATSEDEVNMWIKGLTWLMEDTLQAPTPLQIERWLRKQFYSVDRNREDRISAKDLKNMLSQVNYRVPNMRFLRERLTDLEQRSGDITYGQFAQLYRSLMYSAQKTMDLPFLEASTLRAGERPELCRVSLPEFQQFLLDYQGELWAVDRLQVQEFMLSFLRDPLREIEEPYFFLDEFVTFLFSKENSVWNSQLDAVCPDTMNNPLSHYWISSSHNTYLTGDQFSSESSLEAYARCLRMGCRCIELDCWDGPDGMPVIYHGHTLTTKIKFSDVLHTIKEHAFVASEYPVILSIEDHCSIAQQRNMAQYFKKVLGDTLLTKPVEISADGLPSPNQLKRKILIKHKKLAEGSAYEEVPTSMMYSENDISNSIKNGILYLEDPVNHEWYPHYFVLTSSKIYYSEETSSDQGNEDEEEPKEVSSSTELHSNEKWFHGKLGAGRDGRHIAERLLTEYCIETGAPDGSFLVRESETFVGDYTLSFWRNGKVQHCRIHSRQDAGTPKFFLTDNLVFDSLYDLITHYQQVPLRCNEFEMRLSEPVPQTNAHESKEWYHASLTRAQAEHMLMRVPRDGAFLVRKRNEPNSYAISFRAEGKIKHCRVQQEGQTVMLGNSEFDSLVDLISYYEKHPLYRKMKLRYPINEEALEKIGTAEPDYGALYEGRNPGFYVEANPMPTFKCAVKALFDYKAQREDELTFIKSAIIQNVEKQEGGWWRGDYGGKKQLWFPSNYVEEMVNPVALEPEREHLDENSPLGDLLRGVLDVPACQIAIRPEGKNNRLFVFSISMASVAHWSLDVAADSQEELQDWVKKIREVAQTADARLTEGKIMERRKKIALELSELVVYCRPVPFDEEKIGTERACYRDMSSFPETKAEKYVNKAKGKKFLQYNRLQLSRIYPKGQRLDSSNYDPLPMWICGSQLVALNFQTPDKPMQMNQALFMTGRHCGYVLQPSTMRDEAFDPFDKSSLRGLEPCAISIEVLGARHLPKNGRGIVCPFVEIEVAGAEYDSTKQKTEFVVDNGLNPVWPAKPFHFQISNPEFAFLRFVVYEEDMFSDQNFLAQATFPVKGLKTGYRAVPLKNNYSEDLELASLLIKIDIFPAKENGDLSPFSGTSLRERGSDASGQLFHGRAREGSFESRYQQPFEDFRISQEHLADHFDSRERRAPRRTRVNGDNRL
PLC-beta3 inh: human PLC-beta3 inhibitors, primary screen, biochemical, fluorescence. 1-phosphatidylinositol 4,5-bisphosphate phosphodiesterase beta-3 (Homo sapiens), Q01970. Purified PLC-beta3, fluorogenic substrate. inhibition, % at 12.2 µM. 370,000 compounds, 0.18% hits. AID 720704, 2013; in the data active means inhibition above about 11%;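 further: 0% = median of compound wells on plate and 100% = full blocker control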
ADAM10 confirm: human ADAM10 inhibitors, confirmation, biochemical, QFRET, triplicate | shares compounds with ADAM10 inh | ADAM10 QFRET peptide cleavage, EDANS fluorescence | inhibition, % at 6.95 µM | 2,100 compounds, 1% hits | AID 743208, 2013;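 active means inhibition above about 20% chosen separately for each screening run, limit read from the data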;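 further: 0% = DMSO wells and 100% = marimastat wells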
ADAM17 counter: ADAM17 inhibitors, counter-screen for ADAM10 exosite inhibitor project, biochemical, QFRET, high throughput | shares compounds with ADAM10 inh | ADAM17 QFRET peptide cleavage, EDANS fluorescence | inhibition, % at 6.95 µM | 2,100 compounds, 0.5% hits | AID 743214, 2013;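 active means mean triplicate inhibition above the solvent-only control wells' mean plus 3 SD, cut at about 12% in these data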;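 further: 0% = DMSO wells and 100% = marimastat wells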
ADAM10 ctr: ADAM10 inhibitors, counter-screen for ADAM17 exosite inhibitor project, biochemical, FRET, human ADAM10; shares compounds with ADAM17 inh; recombinant ADAM10, EDANS/DABCYL FRET peptide cleavage, 3 h; inhibition, % at 6.95 µM; 2,900 compounds, 47% hits;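 active means mean inhibition over the triplicate runs exceeds the activity threshold set in the earlier primary screen, cut at about 20% in these data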;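 further: 0% = DMSO wells and 100% = marimastat wells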
ADAM17 confirm: ADAM17 inhibitors, hit retest, confirmation, biochemical, QFRET peptide cleavage; 2,900 compounds, 65% hits; shares compounds with ADAM17 inh; inhibition, % at 6.95 µM; recombinant ADAM17, EDANS/DABCYL QFRET peptide cleavage;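 active means mean inhibition across replicates above the hit cutoff set in the primary screen, cut at about 8.5% in these data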;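 further: 0% = DMSO wells and 100% = marimastat wells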
Starred values were filed as active, the others as inactive; i = inactive; / = no result shown.

SMILES	ADAM10 inh	KLK7 zymogen act	ADAM17 inh	PLC-gamma1 inh	PLC-beta3 inh	ADAM10 confirm	ADAM17 counter	ADAM10 ctr	ADAM17 confirm
CCN(C(=O)CSc1nnc(Nc2cccc(C)c2C)s1)C1CCS(=O)(=O)C1 (stereo not drawn)	1.3	-0.5	-0.8	4.2	3.4	/	/	/	/
Cc1cc(C(O)c2ncc(-c3ccc(Oc4ccccc4)cc3)[nH]2)ccc1F (stereo not drawn)	20.9*	0.1	13.0*	1.8	-3.5	10.1	3.0	37.5*	15.5*
Cc1ccc(S(=O)(=O)N2C[C@H]3n4c(=O)ccc(=O)n4C[C@H](OC(=O)NCc4ccccc4)[C@@]3(O)C2)cc1	-13.4	0.8	-5.9	0.6	4.5	/	/	/	/
N/C(=N\S(=O)(=O)c1cc(C(F)(F)F)cc(C(F)(F)F)c1)c1ccc(Cl)cc1	22.6*	0.3	9.7*	-0.3	-6.3	2.4	0.5	44.8*	18.8*
Cc1ccc(C(C(=O)NC2CCCCC2)N(Cc2ccccc2)C(=O)Cc2c[nH]c3ccccc23)o1 (stereo not drawn)	20.2*	0.4	15.0*	9.3	4.9	7.0	2.2	18.0	12.1*
C#CCN(C(=O)c1cc(COc2cccc(C(F)(F)F)c2)on1)C1CCCCC1	23.6*	-0.3	10.1*	1.2	-9.1	8.2	2.6	54.6*	19.4*
COc1ccc(C=O)cc1COc1ccccc1F	0.0	0.4	-0.5	-1.5	1.3	/	/	/	/
N#CCOc1nc(N2CCCC2)nc(N2CCCC2)n1	-8.1	0.5	-10.1	-1.4	1.3	/	/	/	/
COc1cc([N+](=O)[O-])cc(/C=N/NC(=O)C(C)Nc2ccccc2C)c1O (stereo not drawn)	25.9*	-0.6	10.0*	4.4	3.7	0.3	1.2	23.5*	11.6*
CCn1c(=O)[nH]n(C/C(C)=C\c2c[n+](Cc3ccc4c(c3)OCO4)c(N)[nH]2)c1=O	-9.6	/	-6.1	-0.9	-148.7	/	/	/	/
Cc1ccc(NC(=O)C2CCN(S(=O)(=O)c3ccc4c(c3)NC(=O)C(C)S4)CC2)cc1Cl (stereo not drawn)	24.4*	0.2	9.4*	1.6	-3.7	5.7	2.6	46.8*	23.7*
Nc1ccc(S(=O)(=O)Nc2nccs2)cc1N=Nc1ccccc1[N+](=O)[O-]	22.3*	-0.7	-2.3	4.2	-4.7	3.2	0.4	/	/
CSc1ccc(CN2C(=O)C(C)ON=C2c2ccccc2F)cc1 (stereo not drawn)	-11.1	-0.1	2.8	1.9	1.4	/	/	/	/
CCCCNC(=O)C[C@H]1C[C@@]2(C(=O)OC)C(=C[C@H](C(C)(C)C)O[C@@H]2C)N(CCc2ccc(OC)c(OC)c2)C1=O	8.8	-0.9	4.2	0.3	2.6	/	/	/	/
COc1cc(-c2nnc(COc3ccc4ccccc4c3)o2)cc(OC)c1OC	20.8*	0.1	10.1*	4.0	0.1	8.0	3.2	22.4*	15.5*
Cc1ccc(S(=O)(=O)/N=C2/NC(=O)/C(=C\c3ccccc3)S2)cc1	-1.9	-0.1	2.1	-0.5	-5.0	/	/	/	/
CC1CCN(c2ccc(C(=O)O)cc2NS(=O)(=O)c2ccccc2)CC1	-5.2	0.2	0.2	-1.2	-3.6	/	/	/	/
O=C(Cc1cccc2ccccc12)Nc1ccc(OC(F)F)c(Cl)c1	22.8*	-0.5	9.9*	6.5	1.2	5.8	1.9	29.7*	19.9*
CN1C2=NC(c3ccc4ccccc4c3)CC(=O)N2/C(=C\c2ccccc2)C1c1ccccc1C(F)(F)F (stereo not drawn)	-12.6	/	-5.1	-2.6	-3.2	/	/	/	/
CC(=O)Nc1ccc(NC(=O)c2ccc(-c3ccccc3Cl)o2)cc1	3.2	0.0	-1.5	-8.6	-15.4	/	/	/	/
Cc1ccc(C)c(C(=O)COC(=O)CCCC(=O)Nc2cc(C(F)(F)F)ccc2Cl)c1	19.9*	-0.1	9.8*	1.6	3.1	3.8	1.8	25.3*	10.8*
O=C(NCC1COc2ccccc2O1)c1ccc(NC(=O)c2cccc(F)c2F)cc1 (stereo not drawn)	-7.6	0.1	-0.7	-1.9	2.4	/	/	/	/
Cc1ccc2nc(-c3ccc4c(c3)OCCO4)cn2c1	i	5.3	-150.0	-81.2	-120.5	/	/	/	/
COc1ccc2nc(C)c3c(c2c1)OC(C)C3 (stereo not drawn)	-74.5	2.8	-27.4	-7.5	-9.2	/	/	/	/
CCCCc1ccc(-c2noc(CCC(=O)NCC)n2)cc1	10.6	/	5.3	-0.6	2.2	/	/	/	/
COc1ccc2cc(C(C)=O)c(=O)oc2c1	-152.3	-0.6	-57.1	-8.7	-11.1	/	/	/	/
COc1cccc(CN(C(=O)Cc2c[nH]c3ccccc23)C(C(=O)NC2CCCCC2)c2ccc(C)o2)c1 (stereo not drawn)	21.8*	0.4	11.2*	-1.8	-2.2	9.6	2.8	32.6*	16.4*
O=C1OCCN1C(=O)[C@H]1[C@H](c2ccc([N+](=O)[O-])cc2)C(c2ccc(F)cc2)=NN1c1ccccc1	21.1*	-0.7	9.0*	-2.7	-7.1	4.5	2.6	36.0*	17.5*
